High-throughput results from PubChem BioAssay.
Most compounds without a hit are left out; they make up all but 2.5% or so of the library.
aDG glyco up: alpha-DG glycosylation activation; Pro5-aDG cells, alpha-DG glycosylation AlphaScreen (IIH6); 0% Pro5, 100% B10-LARGE cell signal; activation, % at 10 µM; 0.22% of 360,000 active;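 active = activation of at least 8% versus controls, or a plate z-score of at least 8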;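 also: Pro5 are CHO cells carrying HIG-tagged alpha-DG that lacks glycosylation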
HSF-1 act: increases HSF-1 driven luciferase reporter signal | activation, % at 9 µM | AID 504408 | 1.7% of 300,000 active | NIH3T3-HGL HSF-1 luciferase reporter, MG132, 8 h; 100% = twice DMSO control signal;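 active = mean replicate activation of at least 50% with a set share of replicates each reaching 50%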
HSF1 inh: HSF1 inhibition; NIH3T3-HGL HSE-luciferase, MG132-induced, luminescence 8 h; stronger effect = lower value; 0.77% of 300,000 active; activity change, negative = inhibition, % at 7.5 µM (by protocol);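 active = more than half of replicate wells show activity change below -50%, luminescence cut by over half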;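 also: luciferase reports HSF-1 transcriptional activity via heat shock element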
DYRK1A inh: blocks rat Dyrk1A kinase activity; ADP-Glo luminescence, NFATc1 peptide; Q63470; AID 504441; inhibition, % at 12.5 µM; 0.43% of 310,000 active; in the data active = inhibition above about 50%
GC-A act: GC-A (human) enzyme activation; AID 1671463; 0.14% of 370,000 active; activation, % at 10 µM; HEK293 GC-A cells, cGMP TR-FRET, EC30 ANP; 0% at EC30 ANP, 100% saturating ANP; P16066; in the data active = activation above about 40%
GC-B act: GC-B (human) receptor activation. HEK293-GC-B cells, CNP EC30, cGMP TR-FRET; 0% at EC30 CNP, 100% saturating CNP. activation, % at 10 µM. AID 1920062. 0.11% of 370,000 active;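 active = activation at 10 µM reaching about 35% in either raw or pattern-adjusted values, limit read from the data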
Of the large screens only hits and unclear results are named; the others gave an inactive call.

CCCc1ccc2oc(C(=O)N3CCC(COC)C3)c(C)c2c1 (stereo unspecified)	HSF-1 act 61
O=C(N/N=C/c1ccccc1)c1ccco1	none
O=C(Nc1cccc(Cl)c1)c1ccc(S(=O)(=O)NCC2CCCO2)cc1 (stereo unspecified)	HSF1 inh -88
CCNc1nc(NCC)n2c(SCC(=O)Nc3ccc(C(F)(F)F)cc3[N+](=O)[O-])nnc2n1	HSF-1 act 70
Cc1nc([N+](=O)[O-])c(Br)n1CC(=O)c1ccc(Br)cc1	HSF-1 act 123
CCCc1nnc(NC(=O)CCC(=O)N2CCN(S(=O)(=O)c3ccc(F)cc3)CC2)s1	HSF1 inh -86
Cc1oc(=O)c(NC(=O)c2ccc(Cl)cc2)cc1C(=O)c1ccccc1	HSF-1 act 83
CCN(CC)C(=O)CSc1nc2ccccc2c(=O)n1CC1CCCCC1	none
Cc1cc(C)c(S(=O)(=O)Nc2cc(SCC(=O)O)c(O)c3ccccc23)cc1C	none (no result: aDG glyco up, DYRK1A inh, GC-A act, GC-B act)
Cc1ccc(C(C)(O)CS(=O)(=O)Cc2ccccc2Cl)cc1 (stereo unspecified)	HSF-1 act 112
Cc1ccc(N2C(=S)SC3CS(=O)(=O)CC32)cc1 (stereo unspecified)	none (no result: HSF-1 act, HSF1 inh)
CCOc1ccc(-c2nc(C#N)c(NCC3CCCO3)o2)cc1 (stereo unspecified)	none
Cc1ccccc1OCCC(=O)OCC(=O)N1c2ccccc2NC(=O)C1(C)C	none
Cc1cccc(/C(N)=N/OC(=O)c2ccoc2C)c1	HSF-1 act 85
Cc1ncc([N+](=O)[O-])n1CC(=O)NCCc1ccccc1	HSF1 inh -62
CCc1nn(C(CC)C(=O)NCc2cccc(OC)c2OC)c(=O)c2cc3occc3n12 (stereo unspecified)	HSF-1 act 67
Cc1c(C(=O)Nc2ccc(F)cc2)oc2ccc(S(=O)(=O)N3CCC4(CC3)OCCO4)cc12	none
O=C(CN1CCN(S(=O)(=O)c2ccc(F)cc2)CC1)NC1CCCC1	none (no result: DYRK1A inh)
CCN(CC)c1ccc(/C=C2/SC(=O)N(C(C)C)C2=O)o1	HSF-1 act 209
COc1cc(/C=C(\C#N)c2nc3ccc(C)cc3[nH]2)cc([N+](=O)[O-])c1O	none (no result: HSF-1 act, HSF1 inh)
Cc1cccc(-c2cc3nc(C)cc(C)n3n2)c1	HSF-1 act 60
O=C(O)c1cccc2cccc(-c3c4ccc(=O)c(O)c-4oc4c(O)c(O)ccc34)c12	GC-B act 48
O=c1cc(-c2ccc(O)cc2)oc2cc(O)cc(O)c12	none
Cc1ccc(-n2ncc3c(NCc4ccc5c(c4)OCO5)ncnc32)c(C)c1	HSF1 inh -55
COc1cccc(C(=O)N2CCCN(C)CC2)c1OC	none
c1ccc(CSCc2cn3ccsc3n2)cc1	none
COc1ccc(C(=O)c2c[nH]c(C(=O)NCc3ccco3)c2)cc1	none
C[C@@H]1CN(S(=O)(=O)C(C)(C)C)[C@@H](CCO)/C1=C\CCO	none (no result: aDG glyco up, HSF-1 act, HSF1 inh, DYRK1A inh)
COc1ccc(N(C)S(=O)(=O)c2cccc(C(=O)Nc3nnc(C4CC4)s3)c2)cc1	none (no result: DYRK1A inh)
CCOc1ccc(N2CC(C(=O)Nc3ccc4c(c3)OCO4)CC2=O)cc1 (stereo unspecified)	none
CCN(CC)CCNC(=O)C1c2cc(OC)c(OC)cc2C(=O)N2CCc3ccccc3C12 (stereo unspecified)	none (no result: HSF-1 act, HSF1 inh)
COc1ccccc1CCc1nnc(N)s1	none
CCN(CC)c1ccc(C(=C2C=CC(=[N+](CC)CC)C=C2)c2ccccc2)cc1	HSF-1 act 95, HSF1 inh 95, GC-B act 39
CN(C)c1ccc2c(c1)OC(N)=C(C#N)C2c1cccc(F)c1 (stereo unspecified)	none (no result: GC-A act, GC-B act)
Cc1cc(C)n(Cc2ccc(Cl)cc2Cl)c(=O)c1S(=O)(=O)c1ccccc1	HSF-1 act 59.4
CC(=O)c1ccc(NC(=O)c2ccc(C)c(Br)c2)cc1	HSF-1 act 56.0
CCN(CCNC(=O)C1CCC(=O)N1Cc1ccc(C)cc1)c1ccccc1 (stereo unspecified)	none
CCOC(=O)Cn1nnnc1CN(Cc1cccs1)Cc1cc2cc(C)ccc2[nH]c1=O	none
Cc1c(/C=N/NC(=O)c2ccc(Br)o2)cnn1C	HSF-1 act 61
Cc1ccccc1N=Nc1ccc(O)c2ncccc12	HSF-1 act 89
O=C(N/N=C/CCc1ccccc1)C1CCCCC1	none
CCOC(=O)N1CCN(c2ncnc3c2[nH]c2ccc(F)cc23)CC1	aDG glyco up 5.9
CC(=O)Nc1cc2c(cc1[N+](=O)[O-])-c1ccccc1C2=NO	none (no result: HSF-1 act, HSF1 inh)
O=S1(=O)c2c(Oc3cccc4ccccc34)cccc2OC(COCc2ccccc2)CN1C1CCCC1 (stereo unspecified)	none (no result: HSF-1 act, HSF1 inh)
COc1nc(-c2ccccc2)ccc1-c1noc(COc2ccccc2)n1	HSF1 inh -68
Oc1ccc(/C=N/N(c2ccccc2)c2ccccc2)c(O)c1O	none
C=CCOC(=O)C1=C(C)NC(=S)NC1/C=C/c1ccccc1 (stereo unspecified)	GC-A act 43
Cc1cccc(OCC(=O)Nc2cccc(C(=O)NCC(C)C)c2)c1	HSF1 inh -81
CCOC(=O)Cc1nnc2c(Nc3ccc(C)cc3)nc3nonc3n12	none
COc1cccc(-c2cc(C(=O)Nc3ccc([N+](=O)[O-])cn3)c3ccccc3n2)c1	none
COC(=O)c1ccc(C(=O)OC)c(-n2c(=O)c3ccccc3c3ccccc3c2=O)c1	HSF-1 act 78
CN1CCc2c(sc(NC(=O)c3ccc4ccccc4c3)c2C(N)=O)C1	aDG glyco up 19 (no result: GC-A act, GC-B act)
CC(C)C[C@H]1CNC(=O)C(=O)N1C[C@@H]1CCCN1C[C@H](Cc1ccccc1)N1C[C@H](CC(C)C)N(CCc2ccccc2)C(=O)C1=O	none (no result: HSF-1 act, HSF1 inh, DYRK1A inh)
N=C1S/C(=C\c2ccc(-c3cccc(Cl)c3)o2)C(=O)N1c1nccs1	HSF-1 act 223
Cc1csc2nc(CSc3ccc(Cl)cc3)cn12	HSF-1 act 67.5 (no result: GC-A act, GC-B act)
CN(c1ccccc1)S(=O)(=O)c1ccc(NC(=O)c2nc(S(C)(=O)=O)ncc2Cl)cc1	GC-A act 49, GC-B act 38
O=C1NC(=O)C(=Cc2ccc(Cl)c(Cl)c2)S1	none (no result: HSF-1 act, HSF1 inh)
Cc1nc2c(ncn2-c2ccccc2)c(=O)n1NC(=O)CN1CCOCC1	HSF1 inh -57
O=C(Cc1ccc([N+](=O)[O-])cc1)N1N=C(C2CC2)CC1(O)C(F)(F)F (stereo unspecified)	HSF-1 act 67.7
Cc1cc(C)cc(NC(=S)N2CCC(NC(=O)c3ccc(F)cc3)CC2)c1	none
COc1cc(CCCN2C(=S)NC[C@H]2Cc2ccc(O)cc2)cc(OC)c1OC	none
CC1(C)CC(=O)C(CCC(=O)c2ccccc2)C(C)(C)N1 (stereo unspecified)	HSF1 inh -86
CCOC(=O)CCc1c(C)c2ccc(OCC)c(C)c2oc1=O	none (no result: aDG glyco up, DYRK1A inh)
Cc1cc2c(cc1C)C(c1cccc([N+](=O)[O-])c1)CC(=O)N2 (stereo unspecified)	HSF-1 act 63
C#CCSc1nnc(-c2ccc(O)cc2)o1	none
CC(C)C[C@@H](C(=O)NC1CC1)N1C(=O)N2CCc3c([nH]c4ccccc34)[C@@]2(C)C1=O	none
